Assay outcomes as filed in PubChem.
FLuc inh – inhibitors of firefly luciferase | P08659 | AID 411 | actives 2.2% (n = 72,000) | Potency, µM (top dose mostly 57.1 µM), without a hit: top-dose activity change, negative = inhibition, hits mostly inhibitors | purified firefly luciferase, luminescence, 8 min; active = well fitted inhibition curve with a large enough effect; inconclusive = small, poorly fitted or top-dose-only effect; note: nearly all actives have a fitted effect of over 40% in size
Target sequence (P08659 whole entry, looked up): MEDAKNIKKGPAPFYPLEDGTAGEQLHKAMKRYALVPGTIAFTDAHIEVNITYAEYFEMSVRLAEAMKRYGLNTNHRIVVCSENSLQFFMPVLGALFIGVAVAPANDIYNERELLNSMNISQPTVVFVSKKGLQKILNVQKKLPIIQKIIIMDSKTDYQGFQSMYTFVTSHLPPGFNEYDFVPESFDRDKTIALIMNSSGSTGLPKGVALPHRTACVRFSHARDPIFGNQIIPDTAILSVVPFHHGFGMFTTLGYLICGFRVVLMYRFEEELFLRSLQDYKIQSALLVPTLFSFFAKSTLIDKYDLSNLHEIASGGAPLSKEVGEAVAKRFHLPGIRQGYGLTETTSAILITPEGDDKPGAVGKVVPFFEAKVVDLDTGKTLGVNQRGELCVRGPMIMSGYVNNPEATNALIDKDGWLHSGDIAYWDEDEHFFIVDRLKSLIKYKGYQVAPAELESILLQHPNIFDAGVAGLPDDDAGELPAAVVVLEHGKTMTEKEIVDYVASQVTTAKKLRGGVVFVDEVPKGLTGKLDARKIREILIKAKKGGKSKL
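Substrate buffer containing 10 uM ATP (pH 7.2 imidazole, Mg2+, KCl, detergent, BSA) is dispensed, compound pinned in, then luciferase/luciferin detector mix added. After 8 min at ambient temperature, light output is measured.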
Bst PK mod – modulators of Bacillus stearothermophilus pyruvate kinase; purified pyruvate kinase, luminescence ATP production; ribose 5-phosphate activator present at AC10; Potency, µM; actives 1.2% (n = 51,000); in the data active = potency below about 11 µM; inconclusive = mostly about 12 µM to 25 µM;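 the screen sought inhibitors and activators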;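 note: scaled between full activation by ribose 5 phosphate and full inhibition by luteolin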
* = called active by the depositor; i = inactive; ? = inconclusive; / = no result given; [ ] = dose if it differs, or a comment. Only some compounds are listed: those with a hit (about 2.5% of all), similar ones and a draw of the others. Unless noted, % is set by controls: 0 for no effect and ±100 for the full control effect; potency is the fitted concentration of half-maximal effect.

SMILES	FLuc inh	Bst PK mod
COc1cccc2sc(N(C)c3ccccc3)nc12	7.94µM*	8.14*
Cc1ccc2nc(-c3cccc(-c4nc5ccc(C)cc5o4)n3)oc2c1	1.1%	>57
O=C(/C=C/N1CCOCC1)c1cc2ccccc2o1	12.6µM*	/
CN1CCN(c2ncc3nc(-c4cn(C)c5ccccc45)c(=O)n(-c4ccccc4)c3n2)CC1	0.6%[11.4 µM]	/
C/C=C\C[C@@H](C)[C@@H](O)[C@H]1C(=O)N[C@@H](CC)C(=O)N(C)CC(=O)N(C)[C@@H](CC(C)C)C(=O)N[C@@H](C(C)C)C(=O)N(C)[C@@H](CC(C)C)C(=O)N[C@@H](C)C(=O)N[C@H](C)C(=O)N(C)[C@@H](CC(C)C)C(=O)N(C)[C@@H](CC(C)C)C(=O)N(C)[C@@H](C(C)C)C(=O)N1C	0.3%	/
COc1ccccc1OCCn1c(CO)nc2ccccc21	-4.0%	>57
COC(=O)C/C=C\[C@@H](C)[C@@H](/C=N\OC[C@@H](C)[C@H](OCc1ccccc1)C(C)C)NS(=O)(=O)c1ccc(C)cc1	0.4%[11.4 µM]	/
CC(C)(C)n1ncc2c(=O)n(CC(=O)NCCc3ccccc3)cnc21	-1.7%	>57
Cc1nc2ccccn2c1-c1nnco1	-2.8%	>57
c1ccc(OCCCc2nc(-c3ccccn3)no2)cc1	-2.5%	>57
O=C(NCC1CCCO1)c1cccs1 (stereo not given)	0.0%	/
O=C(O)[C@@H](c1ccccc1)[C@@H](C(=O)O)c1ccccc1	2.3%[11.4 µM]	/
O=c1c(-c2ccccc2)c(O)nc2ccccn12	1.5%	>57
CC(=O)Nc1ccc(O)cc1	-0.9%	/
Nc1nc(CSc2ccccn2)nc(Nc2ccccc2)n1	20µM*	/
Cc1ccc(S(=O)(=O)OC2CCN(C)CC2)cc1	2.6%[11.4 µM]	/
CCOC(=O)N1CCN(C(=O)c2cc(-c3ccc(OCC)cc3)nc3ccccc23)CC1	0.794µM*	1.06*
NC[C@H]1O[C@H](n2cnc3c(N)ncnc32)C[C@@H]1O	1.7%[11.4 µM]	/
Fc1ccc(-c2nnc(NC3=NCCCCC3)o2)cc1	2.51µM*	4.51*
CC(=O)Nc1ccc(S(=O)(=O)Nc2ccc(N3CCOCC3)cc2)cc1	-12.0%	>57
N[C@H](C(=O)O)[C@H](N)C(=O)O	2.3%[11.4 µM]	/
O=C(Nc1ccc2c(c1)OCO2)c1cc(C2CC2)on1	7.94µM*	/
CN1C[C@@H](O)[C@@H](O)[C@@H](O)[C@@H]1CO	3.0%	/
c1ccc(-c2onc3cc4c(cc23)OCCO4)cc1	12.6µM*	/
O=C(O)CCCN1CCCCC1	2.1%[11.4 µM]	/
SMILES	FLuc inh	Bst PK mod
Cc1cn([C@H]2C[C@H](N=[N+]=[N-])[C@H](CO)O2)c(=O)[nH]c1=O	1.3%[11.4 µM]	/
O=C(N[C@@H](Cc1ccccc1)C(=O)O)c1cccnc1	2.4%	/
Cc1cc(NC(=O)c2cc3ccccc3o2)cc(C)c1OCC(=O)N1CCOCC1	15.8µM*	/
C/C(CCN1CCCCc2nc(C)c(C)cc21)=N\O[C@@H](C)c1cc(-c2c(C)cc(C)cc2C)no1	0.7%[11.4 µM]	/
COc1ccc(C(=O)Nc2nccs2)cc1OC	-6.9%	/
CN(c1ccccc1C(=O)Nc1ccc2c(c1)OCCO2)S(C)(=O)=O	1.7%	>57
O=C(NC1CC1)c1ccc(-c2nc3ccccc3s2)s1	1.58µM*	0.799*
O=C(Nc1ccc2c(c1)OCCO2)NC12CC3CC(CC(C3)C1)C2	12.6µM*	/
Cn1c2ccccc2c2ncn(CCCN3CCOCC3)c(=O)c21	-0.8%	9.71*
CNc1oc(-c2ccc(OCc3ccccc3)cc2)nc1C#N	-0.7%	i
CC1(C)Cc2c(sc(NC(=O)c3ccco3)c2C#N)CO1	7.94µM*	?
Nc1nc(N2CCOCC2)nc2ccccc12	-0.8%	/
CC(C)c1ccc2oc(-c3cc(N)ccc3O)nc2c1	0.501µM*	/
CCn1c(C)nc2cc(C(=O)OC(C(F)(F)C(F)F)C(F)(F)C(F)F)ccc21	20µM*	/
c1coc(-c2nnc3sc(-c4cccs4)nn23)c1	0.4%[25.5 µM]	8.98*
CCCCNc1nc(SC)nc2nc[nH]c12	-1.2%[11.4 µM]	/
Nc1nc(SCC(=O)O)[nH]c(=O)c1N	0.1%[11.4 µM]	/
Clc1ccc(-c2nnc(-c3ccccc3Cl)o2)cc1	12.6µM*	/
COc1ccc(CC(=O)Nc2ccc(-c3noc(-c4cccc(OC)c4)n3)cc2)cc1	0.4%	>57
CC(=O)O[C@H]1CC[C@]2(C)C(=CC[C@H]3[C@H]4C[C@H]5O[C@]6(CC[C@H](C)CN6)[C@H](C)[C@@H]5[C@]4(C)CC[C@@H]32)C1	0.5%[11.4 µM]	/
O=C(Nc1ccc2nsnc2c1)c1cccs1	-4.3%	>57
c1csc(-c2nnc(-c3ccc(N4CCOCC4)cc3)o2)c1	3.16µM*	?
Fc1ccc(Nc2nc(N3CCOCC3)c3ccccc3n2)cc1	-1.6%	/
COc1ccc(OC)c2[nH]c(=O)c(CCNS(=O)(=O)c3ccc(C)cc3)cc12	4.0%	2.29*
Cc1ccc2c(c1)N(CC(=O)NCC1COc3ccccc3O1)C(=O)CO2 (stereo not given)	-0.3%	/
SMILES	FLuc inh	Bst PK mod
COc1ccc(OC)c(Nc2nc(-c3cccs3)cs2)c1	-7.2%	/
CCOC(=O)c1sc(NC(=O)c2ccco2)nc1C	-6.7%	/
Cc1ccc(S(=O)(=O)N[C@H]2COC(=O)C/C=C\[C@H](C)[C@@H](NS(=O)(=O)c3ccc(C)cc3)COC(=O)C/C=C\[C@@H]2C)cc1	0.9%[11.4 µM]	/
O=C(Nc1ccc(CN2CCOCC2)cc1)c1cc2ccccn2n1	3.98µM*	/
CC(C)c1ccc(O)c(O)c(=O)c1 (tested in a mixture with another compound)	-0.5%[11.4 µM]	/
Cc1nc2cc(NC(=O)N3c4ccccc4CC3C)ccc2o1 (stereo not given)	12.6µM*	?
